Assay results from PubChem BioAssay (NCATS).
Records with an inconclusive call do not appear. Entries that show only a call come without a potency. The source made the active and inactive calls. Calls follow the shape of the dose curve; as a rule, active = well fitted inhibition curve with a large enough effect; inconclusive = small, poorly fitted or top-dose-only effect; inactive = flat fitted curve, though single readings scatter.

tested on: TAB113; assay: qHTS profiling for inhibitors of Plasmodium falciparum proliferation (AID 504749); also: nearly all actives have a fitted effect of over 60% in size; conditions: P. falciparum in erythrocytes, SYBR Green DNA, 72 h; series mostly up to 28.7 µM
In short: (§1)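 Readout was DNA-dye fluorescence from lysed cultures, ex 485/em 535 nm. Parasitized red cells had grown 72 h with compound; data scaled between 0.29 uM artemisinin and DMSO wells and corrected using vehicle-only plates.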
Potency is read from the fitted curve at half-maximal effect.

SMILES | Potency
O=C(O)CCCCC(=O)O | inactive
CCOC(=O)n1ccn(C)c1=S | inactive
COc1cc(NS(C)(=O)=O)ccc1Nc1c2ccccc2nc2ccccc12 | 2 µM (active)
C[C@]12CC[C@@H]3c4ccc(O)cc4CC[C@H]3[C@@H]1CC[C@@H]2O | inactive
NCCC(O)(P(=O)(O)O)P(=O)(O)O | inactive
CCN1CCC[C@H]1CNC(=O)c1c(OC)ccc(Br)c1OC | inactive
CCN1CCN(c2cc3c(cc2F)c(=O)c(C(=O)O)cn3C2CC2)CC1 | inactive
CN1C2CCC1CC(OC(=O)c1c[nH]c3ccccc13)C2 (centres undefined) | inactive
Oc1c(Cl)cc(Cl)cc1Sc1cc(Cl)cc(Cl)c1O | inactive
CC(=O)Oc1ccc(C(=C2CCCCC2)c2ccc(OC(C)=O)cc2)cc1 | inactive
CC(=O)OCC(=O)NCCCOc1cccc(CN2CCCCC2)c1 | inactive
CCOC(=O)/C=C(C)/C=C/C=C(C)/C=C/c1c(C)cc(OC)c(C)c1C | 3.55 µM (active)
CCN(CC)C(=O)N1CCN(C)CC1 | inactive
CCN1CCCC1=O | inactive
CCN(CC)CCNC(=O)COc1ccc(Cl)cc1 | inactive
Cc1c(F)c(N2CCNC(C)C2)cc2c1c(=O)c(C(=O)O)cn2C1CC1 (centres undefined) | inactive
CC(C)(Oc1ccc(Cl)cc1)C(=O)O | inactive
CCCCC1=NC2(CCCC2)C(=O)N1Cc1ccc(-c2ccccc2-c2nn[nH]n2)cc1 | inactive

SMILES | Potency
CCCCCCCCCCCCCCCCOP(=O)([O-])OCC[N+](C)(C)C | inactive
C#C[C@]1(OC(C)=O)CC[C@H]2[C@@H]3CCC4=C[C@@H](OC(C)=O)CC[C@@H]4[C@H]3CC[C@@]21C | inactive
CCCn1c(=O)[nH]c(=O)c2[nH]cnc21 | inactive
CC(O)C(=O)O (centres undefined) | inactive
O=C(OCCOCCO)c1ccccc1Nc1cccc(C(F)(F)F)c1 | inactive
c1ccc(-c2ccc(C(c3ccccc3)n3ccnc3)cc2)cc1 (centres undefined) | 11.2 µM (active)
Cc1cccn2c(=O)c(-c3nnn[nH]3)cnc12 | inactive
NCCc1ccn[nH]1 | inactive
O=C1OC(c2ccc(O)cc2)(c2ccc(O)cc2)c2ccccc21 | inactive
CN1C(CCl)Nc2cc(Cl)c(S(N)(=O)=O)cc2S1(=O)=O (centres undefined) | inactive
COc1cc(C(=S)N2CCOCC2)cc(OC)c1OC | inactive
C[C@H]1[C@H](NC(=O)/C(=N/OC(C)(C)C(=O)O)c2csc(N)n2)C(=O)N1S(=O)(=O)O (stereo in doubt) | inactive
NCCCC[C@H](N[C@@H](CCc1ccccc1)C(=O)O)C(=O)N1CCC[C@H]1C(=O)O | inactive
CC(C)(CO)[C@@H](O)C(=O)NCCCO | inactive
Cc1ccnc(NS(=O)(=O)c2ccc(N)cc2)n1 | inactive
CNCCC(Oc1ccccc1C)c1ccccc1 (centres undefined) | inactive
Nc1ccc(C(=O)O)cc1 | inactive

tested on: TAB165; assay: as above; conditions: P. falciparum in erythrocytes, SYBR Green DNA, 72 h; series mostly up to 28.7 µM
In short: as §1

SMILES | Potency
O=C(O)CCCCC(=O)O | inactive
CCOC(=O)n1ccn(C)c1=S | inactive
COc1cc(NS(C)(=O)=O)ccc1Nc1c2ccccc2nc2ccccc12 | 2.24 µM (active)
C[C@]12CC[C@@H]3c4ccc(O)cc4CC[C@H]3[C@@H]1CC[C@@H]2O | inactive
NCCC(O)(P(=O)(O)O)P(=O)(O)O | inactive
CCN1CCC[C@H]1CNC(=O)c1c(OC)ccc(Br)c1OC | inactive
CCN1CCN(c2cc3c(cc2F)c(=O)c(C(=O)O)cn3C2CC2)CC1 | inactive
CN1C2CCC1CC(OC(=O)c1c[nH]c3ccccc13)C2 (centres undefined) | inactive
Oc1c(Cl)cc(Cl)cc1Sc1cc(Cl)cc(Cl)c1O | inactive
CC(=O)Oc1ccc(C(=C2CCCCC2)c2ccc(OC(C)=O)cc2)cc1 | inactive
CC(=O)OCC(=O)NCCCOc1cccc(CN2CCCCC2)c1 | inactive
CC(C)NC[C@@H](O)COc1cccc2ccccc12 | 7.94 µM (active)
CCN(CC)C(=O)N1CCN(C)CC1 | inactive
Nc1ccc(/C=C/c2ccc(N)cc2S(=O)(=O)O)c(S(=O)(=O)O)c1 | inactive
CCN1CCCC1=O | inactive
CCN(CC)CCNC(=O)COc1ccc(Cl)cc1 | 11.2 µM (active)
Cc1c(F)c(N2CCNC(C)C2)cc2c1c(=O)c(C(=O)O)cn2C1CC1 (centres undefined) | inactive

SMILES | Potency
CC(C)(Oc1ccc(Cl)cc1)C(=O)O | inactive
CCCCCCCCCCCCCCCCOP(=O)([O-])OCC[N+](C)(C)C | inactive
C#C[C@]1(OC(C)=O)CC[C@H]2[C@@H]3CCC4=C[C@@H](OC(C)=O)CC[C@@H]4[C@H]3CC[C@@]21C | inactive
CCCn1c(=O)[nH]c(=O)c2[nH]cnc21 | inactive
CC(O)C(=O)O (centres undefined) | inactive
CCCCc1nc(Cl)c(CO)n1Cc1ccc(-c2ccccc2-c2nn[nH]n2)cc1 | 8.91 µM (active)
O=C(OCCOCCO)c1ccccc1Nc1cccc(C(F)(F)F)c1 | inactive
c1ccc(-c2ccc(C(c3ccccc3)n3ccnc3)cc2)cc1 (centres undefined) | 2.82 µM (active)
Cc1cccn2c(=O)c(-c3nnn[nH]3)cnc12 | inactive
NCCc1ccn[nH]1 | inactive
O=C1OC(c2ccc(O)cc2)(c2ccc(O)cc2)c2ccccc21 | inactive
CN1C(CCl)Nc2cc(Cl)c(S(N)(=O)=O)cc2S1(=O)=O (centres undefined) | inactive
C[C@H]1[C@H](NC(=O)/C(=N/OC(C)(C)C(=O)O)c2csc(N)n2)C(=O)N1S(=O)(=O)O (stereo in doubt) | inactive
NCCCC[C@H](N[C@@H](CCc1ccccc1)C(=O)O)C(=O)N1CCC[C@H]1C(=O)O | inactive
CC(C)(CO)[C@@H](O)C(=O)NCCCO | inactive
Cc1ccnc(NS(=O)(=O)c2ccc(N)cc2)n1 | inactive
Nc1ccc(C(=O)O)cc1 | inactive
